Assay outcomes as filed in PubChem.
Only some compounds are listed: those with a hit (about 3.4% of all), similar ones and a draw of the others.
FBW7 activator = activators of human E3 ligase FBW7 | Q969H0 | AlphaScreen FBW7–phospho-cyclin E peptide binding, activator screen | normalized activity (activation), % at 26.1 µM | 650,000 compounds, 0.13% hits | AID 1259310; in the data active = normalized activity above about 1.9%;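 note: purified mutant Fbw7 with reduced substrate affinity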
TEAD-YAP block = TEAD-YAP interaction inhibition; HEK-TIYL cells, TEAD-Gal4/YAP UAS-luciferase luminescence; inhibition, % at 9.12 µM; 640,000 compounds, 1.4% hits; in the data active = inhibition above about 32%;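 note: 0% = median of test compound wells and 100% = reference inhibitor wells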
MITF inh = blocks human microphthalmia-associated transcription factor. AlphaScreen MITF homodimerization, bead proximity signal. inhibition, % at 2.6 µM. 650,000 compounds, 0.91% hits; in the data active = inhibition above about 50%;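 note: 0% = vehicle wells with protein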
GPR151 activ = activators of human GPR151 | PathHunter beta-arrestin GPR151 cells, luminescence | activation, % at 11.2 µM | 650,000 compounds, 1% hits; in the data active = activation above about 4.9%;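 note: 0% = median of compound wells and 100% = cells with positive control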
Target sequence (Q8TDV0 whole entry, looked up): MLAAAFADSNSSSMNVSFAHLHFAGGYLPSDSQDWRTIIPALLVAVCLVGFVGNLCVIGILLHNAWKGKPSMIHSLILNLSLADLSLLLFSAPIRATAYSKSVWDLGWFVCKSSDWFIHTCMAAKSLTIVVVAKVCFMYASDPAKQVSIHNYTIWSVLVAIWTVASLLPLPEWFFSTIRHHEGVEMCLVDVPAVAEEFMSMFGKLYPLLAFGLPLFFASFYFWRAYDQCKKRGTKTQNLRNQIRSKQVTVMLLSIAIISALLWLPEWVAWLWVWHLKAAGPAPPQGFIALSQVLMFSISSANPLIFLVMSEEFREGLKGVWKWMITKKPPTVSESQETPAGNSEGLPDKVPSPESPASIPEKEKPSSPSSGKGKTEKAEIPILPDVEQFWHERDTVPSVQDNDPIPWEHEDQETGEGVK
GPR151 conf act = confirmation of human GPR151 activators; shares compounds with GPR151 activ; GPR151 PathHunter beta-arrestin cells, luminescence, 90 min; % of EA-reagent control over plate median; activation, % at 11.2 µM; 6,700 tested, under 10 active; AID 1508609;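 active = mean percent activation across replicates above the confirmation screen cutoff of 4.91%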
GPR119 ag = activates human GPR119 in a GPR151 counter-screen. shares compounds with GPR151 activ. GPR119 PathHunter beta-arrestin cells, luminescence, 90 min; 0 = compound-well median, 100 = enzyme-acceptor control. activation, % at 11.2 µM. 6,700 compounds, 0.3% hits. AID 1508611;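 active = mean percent activation in the counterscreen above 29.09%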;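 note: counterscreen on off-target GPR119 to flag nonselective hits from the GPR151 activator screen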
* marks the source's active call; other numbers are inactive results; x = not tested or not shown.

SMILES | FBW7 activator | TEAD-YAP block | MITF inh | GPR151 activ | GPR151 conf act | GPR119 ag
CN(CC(=O)NC1CCCc2ccccc21)S(=O)(=O)c1ccc(Br)s1 (stereo not given) | 0 | 1 | 1 | 11* | 0 | -4
CCOC(=O)CSC1=C(C#N)C(c2ccco2)C(C(=O)Nc2ccccc2)=C(C)N1 (stereo not given) | 1 | -8 | -3 | 5.0* | 1 | -1
Cc1cccc(NC(=O)CN2C(=O)N/C(=C/c3cn(CC(=O)O)c4ccccc34)C2=O)c1 | 0 | 9 | 1 | 2 | x | x
CCNC(=O)C(=O)N/N=C/c1ccccc1 | 0 | -2 | -3 | 8.2* | 0 | -4
Cc1ccccc1OCC(=O)NNC(=O)C(F)(F)F | 0 | -3 | -1 | 5.1* | 0 | -1
Cc1ccncc1-c1ncn(-c2ccc(Nc3nccc(-c4cc(F)cc(N5CCOCC5)c4)n3)cc2)n1 | 0 | 8 | -2 | -1 | x | x
C/C(=N/NS(=O)(=O)c1ccc(C)cc1)c1c(O)c2ccccc2oc1=O | 0 | 9 | 9 | 5.4* | -1 | -11
Cc1ccc(C(=O)N/C(=C\c2ccccc2F)C(=O)N(C)C)cc1 | 0 | 1 | 3 | 1 | x | x
COc1ccc(-n2nnnc2SCc2cccnc2)c(OC)c1 | 0 | -21 | 10 | 0 | x | x
COC(=O)CN1C(=O)S/C(=C/c2cc(Cl)cc(OC)c2O)C1=O | 0 | -4 | 7 | 5.2* | -1 | -7
CCOC(=O)c1ccccc1NC(=O)C1CCN(c2ccc(-c3cccs3)nn2)CC1 | 0 | 3 | 8 | 0 | x | x
OCCC1CCCCN1c1ccnc2c(-c3cccc4ccccc34)cnn12 (stereo not given) | 0 | -29 | -33 | -1 | x | x
CCc1ccc(CN2CCc3nnc(CCc4ccccc4)n3CC2)o1 | 0 | -7 | 5 | -1 | x | x
N#CCOc1ccc(C2NC(=O)c3ccccc3N2)cc1 (stereo not given) | 0 | -11 | -1 | 1 | x | x
COc1ccc(Cl)cc1NC(=O)c1cnn2c1NC(c1ccc(OC)c(OC)c1)CC2C(F)(F)F (stereo not given) | 0 | -18 | 3 | 8.6* | 1 | 9
N#Cc1ccccc1CN1CCC(Oc2cccc(-c3cccnc3)c2)CC1 | 0 | 8 | 1 | 5.2* | -1 | 7
CNCc1ccc(-c2ccc(Cl)cc2)o1 | 0 | -9 | 14 | 5.0* | 0 | -4
C=CCN1CCN(C(c2ccc(C)cc2)c2nnnn2Cc2ccc(OC)cc2)CC1 (stereo not given) | 0 | 7 | 21 | 0 | x | x
CN(C)c1ccc(C2NC(=S)NC3=C2N2CCC3CC2)cc1 (stereo not given) | 0 | -10 | 1 | 0 | x | x
Fc1cccc(-c2cc3nc4c(c(N5CCOCC5)n3n2)CCC4)c1 | 0 | 0 | 7 | 6.7* | 2 | 9
CC(=O)Nc1ccc(NC(=O)c2cc([N+](=O)[O-])ccc2Cl)cc1 | 0 | 14 | 17 | -1 | x | x
CN1C(=O)NC(c2ccccc2Cl)C2=C1CC(C)(C)CC2=O (stereo not given) | 0 | 4 | -3 | 5.7* | 1 | -3
CCOc1ccc(NC(=O)C(CC(=O)O)C2CCCO2)cc1 (stereo not given) | 0 | -5 | -13 | 0 | x | x
CC(=O)c1ccc(-c2cc(F)cc3c2OC(CNC(=O)CN(C)C)C3)s1 (stereo not given) | 0 | 4 | 2 | 5.6* | -1 | 2
Cc1nc2nc(C(F)(F)F)[nH]n2c(=O)c1Cc1ccccc1 | 0 | -2 | -3 | 8.1* | 0 | 0
CN(C)CC(O)COC(c1ccccc1)c1ccccc1 (stereo not given) | 0 | 7 | -4 | 7.7* | 0 | -4
COc1cccc(/C=N\NC(=O)c2cc(C(C)(C)C)[nH]n2)c1 | 0 | -17 | -10 | 1 | x | x
Cc1ccc2nc(-c3ccc(C)c(C)c3)cc(C(=O)OCC(=O)c3ccc([N+](=O)[O-])cc3)c2c1 | 0 | 4 | 7 | 5.6* | 0 | 7
COc1ccc(NC(=O)c2cnn(-c3ccccc3)c2NC(=O)c2ccc(Cl)cc2)cc1 | 0 | -3 | 7 | 0 | x | x
CC(=O)C1=C(O)C(=O)N(Cc2cccnc2)C1c1ccc(O)cc1 (stereo not given) | 0 | 10 | -13 | 5.4* | 1 | 17
